From PubChem BioAssay (NCI) come the findings set out here.

Each structure is given as a SMILES string. About 83,000 compounds went through this panel and 20% of them were active in at least one assay; those are over-represented in the sample as a whole.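 96-well plates, one dose, 48 hours. Percent growth reported; active if below 10.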 Values without a mark were called inactive. Activity calls are given as the source filed them.

Some test systems named below: SR leukemia; RPMI-8226 leukemia; OVCAR-8 ovarian; OVCAR-5 ovarian; OVCAR-4 ovarian; SK-OV-3 ovarian; IGROV1 ovarian; OVCAR-3 ovarian; HS 578T breast; NCI/ADR-RES ovarian; T-47D breast; BT-549 breast; MDA-MB-435 melanoma; SW-620 colon; MCF7 breast; HCT-116 colon; HCC-2998 colon; KM12 colon.
Common to all, as to assay: NCI-60 one-dose screen, 48 h (100 = growth as untreated, 0 = no growth, -100 = all killed)
Common to all, as to details: 10 µM unless noted

Regarding `CN1CCN(c2ccc(Nc3nc(NCCCNS(=O)(=O)c4ccccc4)c4sccc4n3)cc2)CC1`, the growth was 2.4% (active) with SR leukemia; 14.6% with RPMI-8226 leukemia; 65.8% in the assay on OVCAR-8 ovarian; 78.3% in the assay on OVCAR-5 ovarian; 56.5% with OVCAR-4 ovarian; 122% in the assay with SK-OV-3 ovarian. In addition, the growth was 79.7% with IGROV1 ovarian; 74.3% with OVCAR-3 ovarian; 80.3% in the assay on HS 578T breast; 86.4% in the assay with NCI/ADR-RES ovarian; 36.8% in the assay with T-47D breast; 62.1% in the assay with BT-549 breast. Further, the growth in the assay with MDA-MB-435 melanoma is 50.6%; in the assay on SW-620 colon it was 52.5%; with MCF7 breast it was 35.5%; with HCT-116 colon it was 16.7%; in the assay on HCC-2998 colon, 60.4%; in the assay on KM12 colon it was 73.3%.
On to `Cc1ccc2c(n1)C(=O)C(Cl)=C(Nc1cccc(C)c1C)C2=O`, for which the growth is 6.7% (active) in the assay with SR leukemia; -12.7% (active) with RPMI-8226 leukemia; -3.5% (active) in the assay with OVCAR-8 ovarian; -29% (active) in the assay with OVCAR-5 ovarian; -97.6% (active) in the assay with OVCAR-4 ovarian; 117% in the assay with SK-OV-3 ovarian. For the same compound, the growth in the assay on IGROV1 ovarian is -58.4% (active); in the assay with OVCAR-3 ovarian it was -97.8% (active); with HS 578T breast, -13% (active); in the assay with NCI/ADR-RES ovarian, -5.45% (active); in the assay on T-47D breast, -56.7% (active); in the assay on BT-549 breast it was 44%. Further, the growth was -86.5% (active) in the assay with MDA-MB-435 melanoma; -9.92% (active) in the assay with SW-620 colon; -59.3% (active) with MCF7 breast; -42.9% (active) in the assay with HCT-116 colon; 51.6% in the assay on HCC-2998 colon; 26.1% in the assay with KM12 colon.
With `O=C(CCCCCCNC(=O)C(O)(O)C(F)(F)F)Nc1ccc(-c2ccccc2)cc1`, the growth in the assay with SR leukemia is 2.65% (active); in the assay on RPMI-8226 leukemia it was 15.1%; in the assay with OVCAR-8 ovarian, 6.81% (active); in the assay with OVCAR-5 ovarian, 9.32% (active); in the assay on OVCAR-4 ovarian it was 36.6%; in the assay on SK-OV-3 ovarian it was -22.6% (active). Besides, the growth in the assay with IGROV1 ovarian is 14.3%; in the assay on OVCAR-3 ovarian, -16.6% (active); in the assay on HS 578T breast, 33.8%; in the assay on NCI/ADR-RES ovarian, 7.74% (active); in the assay with T-47D breast, 11.5%; with BT-549 breast it was 14.8%. For the same compound, the growth in the assay on MDA-MB-435 melanoma is 7.66% (active); in the assay on SW-620 colon it was 2.53% (active); with MCF7 breast, 9.59% (active); in the assay on HCT-116 colon it was 4.14% (active); in the assay on HCC-2998 colon, -0.948% (active); with KM12 colon it was 8.38% (active).
For the compound `CCNCCOc1ccc(/C(=C(/CC)c2ccc(Cl)cc2)c2ccc(OCCCN(C)C)cc2)cc1`, the growth with SR leukemia is -36.8% (active); with RPMI-8226 leukemia, -36.2% (active); with OVCAR-8 ovarian, -81.7% (active); in the assay on OVCAR-5 ovarian, -93% (active); in the assay with OVCAR-4 ovarian, -88% (active); with SK-OV-3 ovarian, -93.8% (active). Further, the growth in the assay with IGROV1 ovarian is -82.3% (active); in the assay with OVCAR-3 ovarian it was -77.4% (active); in the assay with HS 578T breast, -51.1% (active); in the assay with NCI/ADR-RES ovarian it was -82.5% (active); in the assay with T-47D breast, -60.2% (active); in the assay with BT-549 breast, -91.7% (active). Further, the growth is -74.2% (active) in the assay with MDA-MB-435 melanoma; -62.1% (active) in the assay on SW-620 colon; -82.5% (active) with MCF7 breast; -72.4% (active) in the assay with HCT-116 colon; -84.2% (active) with HCC-2998 colon; -85.3% (active) in the assay on KM12 colon.
As to `Cc1ccccc1NC(=O)Nc1nc2ccc([N+](=O)[O-])cc2s1`, the growth in the assay on SR leukemia was 6.41% (active); in the assay with RPMI-8226 leukemia it was 5.55% (active); with OVCAR-8 ovarian, 9.56% (active); with OVCAR-5 ovarian it was 16.9%; in the assay on OVCAR-4 ovarian it was 3.62% (active); in the assay on SK-OV-3 ovarian, -19.4% (active). Besides, the growth with IGROV1 ovarian was 22.6%; in the assay with OVCAR-3 ovarian, 10.1%; in the assay on HS 578T breast it was 24.1%; in the assay with NCI/ADR-RES ovarian, 6.24% (active); with T-47D breast, -10.8% (active); with BT-549 breast, -2.98% (active). Moreover, the growth was 5.39% (active) with MDA-MB-435 melanoma; 11.6% in the assay on SW-620 colon; 4.12% (active) with MCF7 breast; 2.44% (active) in the assay with HCT-116 colon; 24.6% in the assay with HCC-2998 colon; 4.18% (active) in the assay with KM12 colon.
As to `O=C(Nc1ccc(N2CCOCC2)cc1)Nc1ccc2c(ccn2C(=O)c2cccc(F)c2)c1`, the growth with SR leukemia was 71.8%; in the assay on RPMI-8226 leukemia, 58.5%; in the assay on OVCAR-8 ovarian, 58.3%; in the assay with OVCAR-5 ovarian, 99.3%; in the assay on OVCAR-4 ovarian, 82.6%; with SK-OV-3 ovarian, 111%. Also, the growth is 81% in the assay with IGROV1 ovarian; 82.7% with OVCAR-3 ovarian; 21.7% in the assay with HS 578T breast; 74.2% in the assay on NCI/ADR-RES ovarian; 68.9% in the assay on T-47D breast; 71.7% in the assay with BT-549 breast. The growth with MDA-MB-435 melanoma is 68.3%; in the assay with SW-620 colon it was 74.5%; with MCF7 breast it was 53.2%; in the assay with HCT-116 colon, 24.2%; in the assay on HCC-2998 colon, 62.4%; with KM12 colon, 74.1%.
As for `CCOC(=O)c1cccc(NC2=C(Cl)C(=O)c3nc(C)ccc3C2=O)c1`, the growth in the assay on SR leukemia was 37.1%; in the assay on RPMI-8226 leukemia, 53.3%; in the assay on OVCAR-8 ovarian, 97.8%; with OVCAR-5 ovarian, 104%; with OVCAR-4 ovarian it was 53.7%; in the assay with SK-OV-3 ovarian, 98%. Further, the growth with IGROV1 ovarian is 17.3%; in the assay on OVCAR-3 ovarian, 46.1%; in the assay on HS 578T breast it was 111%; with NCI/ADR-RES ovarian, 94.6%; in the assay on T-47D breast it was 56.4%; in the assay on BT-549 breast, 121%. The growth with MDA-MB-435 melanoma is 108%; in the assay with SW-620 colon, 84.3%; in the assay on MCF7 breast, 76%; in the assay with HCT-116 colon, 76.7%; with HCC-2998 colon, 122%; with KM12 colon it was 105%.
For the compound `COC(=O)c1cccc(NC2=C(Cl)C(=O)C(C)=C(C)C2=O)c1`, the growth in the assay with SR leukemia was 30%; in the assay with RPMI-8226 leukemia, 58.3%; with OVCAR-8 ovarian, 99.4%; in the assay with OVCAR-5 ovarian, 101%; in the assay on OVCAR-4 ovarian it was -36.7% (active); in the assay with SK-OV-3 ovarian it was 106%. Further, the growth in the assay on IGROV1 ovarian was 56.2%; with OVCAR-3 ovarian it was 94.2%; with HS 578T breast, 88.1%; in the assay with NCI/ADR-RES ovarian, 98.2%; with T-47D breast, -18.1% (active); with BT-549 breast, 96.2%. For the same compound, the growth is 104% in the assay on MDA-MB-435 melanoma; 103% with SW-620 colon; 82% in the assay on MCF7 breast; 70.1% in the assay with HCT-116 colon; 98.2% in the assay with HCC-2998 colon; 49.2% in the assay on KM12 colon.
